Only some compounds are listed: those with a hit (about 2.9% of all), similar ones and a draw of the others.
PAFAH1B3 inh: inhibitors of human PAFAH1B3. Q15102. recombinant PAFAH1B3, FP-rhodamine probe, fluorescence polarization. actives 0.28% (n = 340,000). inhibition, % at 3.39 µM. AID 492972;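 active = inhibition above the screen-wide average of all tested compounds plus 3 SD, cut at about 25% in these data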;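 note: 0% = enzyme with DMSO only and 100% = wells lacking PAFAH1B3 protein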
Target sequence (Q15102 whole entry, looked up): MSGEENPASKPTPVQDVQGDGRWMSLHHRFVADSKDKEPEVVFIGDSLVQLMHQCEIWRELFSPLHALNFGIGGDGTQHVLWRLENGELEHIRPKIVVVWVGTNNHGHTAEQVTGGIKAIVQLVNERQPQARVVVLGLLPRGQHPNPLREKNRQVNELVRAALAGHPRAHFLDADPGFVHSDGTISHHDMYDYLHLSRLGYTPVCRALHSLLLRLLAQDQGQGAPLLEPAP
ZTA DNA inh: ZTA (EBV) inhibition in EBNA-1 counter-screen. ZTA-DNA binding, fluorescence polarization. inhibition, % at 11 µM. actives 0.15% (n = 320,000). P03206; in the data active = inhibition above about 33%
Target sequence (P03206 whole entry, looked up): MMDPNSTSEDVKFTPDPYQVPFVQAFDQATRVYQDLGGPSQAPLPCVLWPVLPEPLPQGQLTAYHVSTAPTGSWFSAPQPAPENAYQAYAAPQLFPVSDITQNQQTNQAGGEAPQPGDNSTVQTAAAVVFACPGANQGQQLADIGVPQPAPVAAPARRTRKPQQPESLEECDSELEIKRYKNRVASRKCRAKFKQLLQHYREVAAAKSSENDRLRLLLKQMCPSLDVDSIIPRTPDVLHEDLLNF
PAFAH2 FP inh: PAFAH2 (human) inhibition; inhibition, % at 3.39 µM; AID 492956; actives 0.99% (n = 340,000); Q99487; recombinant PAFAH2, FP-rhodamine activity probe, fluorescence polarization;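 active = inhibition above the mean over all tested compounds plus 3 SD, cut at about 30% in these data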;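 note: inhibitors block probe labeling of enzyme so polarization drops; 0% = enzyme with DMSO and 100% = wells lacking PAFAH2 protein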
rCAG RNA binder: molecules binding r(CAG) RNA repeats. r(CAG) RNA repeat, TO-PRO-1 dye displacement fluorescence. AID 651821. inhibition, % at 3 µM. actives 1.3% (n = 370,000);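 active = inhibition above the plate cutoff, the mean of all test compounds on that plate plus 3 SD, cut at about 35% in these data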;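 note: 0% = DMSO alone and 100% = 100 µM mitoxantrone as full dye displacement; higher means more dye released from RNA so lower well fluorescence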
PAFAH1B2 inh: blocks human PAF acetylhydrolase 1b catalytic subunit 2; AID 492953; actives 1.2% (n = 340,000); P68402; recombinant PAFAH1B2, FP-rhodamine activity probe, fluorescence polarization; inhibition, % at 3.39 µM;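 active = inhibition above the mean of all tested compounds plus 3 SD, cut at about 24% in these data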;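 note: 0% = enzyme with DMSO and 100% = wells lacking PAFAH1B2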
Target sequence (P68402 whole entry, looked up): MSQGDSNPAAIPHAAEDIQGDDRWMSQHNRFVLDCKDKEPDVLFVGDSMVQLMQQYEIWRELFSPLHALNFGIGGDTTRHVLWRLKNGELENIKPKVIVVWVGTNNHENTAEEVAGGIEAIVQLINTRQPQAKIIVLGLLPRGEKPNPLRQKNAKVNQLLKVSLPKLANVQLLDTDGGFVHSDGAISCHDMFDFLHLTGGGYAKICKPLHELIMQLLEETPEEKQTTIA
EBNA-1 inhibitor: blocks EBNA-1 binding to DNA; EBNA-1 DNA binding, fluorescence polarization; inhibition, % at 14.8 µM; AID 1950; actives 0.34% (n = 300,000); in the data active = inhibition above about 28%
rCAG bind conf: r(CAG) RNA repeat binding, confirmation. shares compounds with rCAG RNA binder. TO-PRO-1 dye displacement fluorescence. inhibition, % at 3 µM. actives 70% (n = 4,300). AID 652065;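 active = inhibition above a per-plate cutoff, the mean inhibition of sample wells plus 3 SD, cut at about 35% in these data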;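 note: loss of TO-PRO-1 fluorescence as compound displaces dye from 1x1 AA loop RNA; 0% = DMSO only wells and 100% = 100 µM mitoxantrone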
dCAG dye counter: disrupts DNA CAG TO-PRO-1 complex, flagging rCAG hits; shares compounds with rCAG RNA binder; d(CAG) DNA oligo TO-PRO-1 dye displacement, fluorescence; inhibition, % at 3 µM; actives 94% (n = 4,300); AID 652068;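 active = inhibition above its plate's cutoff, the mean test-well inhibition plus 3 SD, cut at about 4.8% in these data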;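 note: 0% = DNA dye mix with DMSO and 100% = 100 µM mitoxantrone; hits displace the dye from DNA and so lower well fluorescence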
DNA CAG DR: DNA CAG dye complex inhibition, dose response counter-screen; IC50, µM; shares compounds with rCAG RNA binder; DNA CAG/GTC duplex TO-PRO-1 dye displacement fluorescence; actives 20% (n = 250); AID 686960; in the data active = IC50 below about 10 µM
Numbers without * were called inactive.

Results for CC(=O)Nc1nc(-c2ccc3c(c2)CCN3S(C)(=O)=O)cs1 ?
PAFAH1B3 inh: 1; ZTA DNA inh: -11; PAFAH2 FP inh: 1; rCAG RNA binder: 8; PAFAH1B2 inh: -4; EBNA-1 inhibitor: -19

Results for CCOc1ccc(NS(=O)(=O)c2ccc(C(=O)NNC(=O)c3ccccc3O)cc2)cc1 ?
PAFAH1B3 inh: 1; ZTA DNA inh: -7; PAFAH2 FP inh: -1; rCAG RNA binder: 35*; PAFAH1B2 inh: 3; EBNA-1 inhibitor: -15; rCAG bind conf: 14; dCAG dye counter: 4

What do the screens show for `COC1=C(c2ccccc2)C(=O)c2ccccc2C1=O`?
PAFAH1B3 inh: 6; ZTA DNA inh: 0; PAFAH2 FP inh: 4; rCAG RNA binder: 2; PAFAH1B2 inh: 5; EBNA-1 inhibitor: 0

Results for Oc1ccc2ccccc2c1C=NN1CCN(Cc2ccc(Cl)cc2)CC1 ?
rCAG RNA binder: 3

Results for CCOc1ccc2nc(SCc3ccc(CC(=O)O)cc3)c(C#N)cc2c1 ?
PAFAH1B3 inh: -7; ZTA DNA inh: -2; PAFAH2 FP inh: 6; rCAG RNA binder: 60*; PAFAH1B2 inh: -1; EBNA-1 inhibitor: 7; rCAG bind conf: 55*; dCAG dye counter: 20*

Results for O=C(Nc1ccccc1C(=O)Nc1nnc(C(F)(F)F)s1)c1ccccc1 ?
PAFAH1B3 inh: -4; ZTA DNA inh: 6; PAFAH2 FP inh: -8; rCAG RNA binder: 38*; PAFAH1B2 inh: -5; EBNA-1 inhibitor: 1; rCAG bind conf: 72*; dCAG dye counter: 33*

How did Cc1ccc(CCNS(=O)(=O)c2ccc3c(c2)C(C)(C)C(=O)N3C)cc1 do in these assays?
PAFAH1B3 inh: 0; ZTA DNA inh: -4; PAFAH2 FP inh: -9; rCAG RNA binder: 5; PAFAH1B2 inh: 11; EBNA-1 inhibitor: 1

How did NC(CS(=O)O)C(=O)O (stereo not drawn) do in these assays?
PAFAH1B3 inh: 0; ZTA DNA inh: 12; PAFAH2 FP inh: 1; rCAG RNA binder: 2; PAFAH1B2 inh: 3; EBNA-1 inhibitor: 3

What do the screens show for `NC(c1csc(NC(=O)Nc2cccc(Cl)c2)n1)c1ccccc1Cl` (stereo not drawn)?
rCAG RNA binder: 41*; rCAG bind conf: 50*; dCAG dye counter: 17*

Results for Cc1cc(O)c(-c2cc(C(=O)Nc3ccc(S(=O)(=O)N4CCOCC4)cc3)[nH]n2)cc1C ?
PAFAH1B3 inh: -6; ZTA DNA inh: -7; PAFAH2 FP inh: -10; rCAG RNA binder: 41*; PAFAH1B2 inh: 3; EBNA-1 inhibitor: -16; rCAG bind conf: 29; dCAG dye counter: 15*

How did CCCCOCCCNC(=O)C[C@H]1C[C@@]2(C(=O)OC)C(=C[C@H](COCc3ccccc3)O[C@@H]2C)N(Cc2ccco2)C1=O do in these assays?
rCAG RNA binder: 4

How did O=C(Cc1nnc(NC(=O)c2ccccc2)s1)N/N=C/c1ccco1 do in these assays?
PAFAH1B3 inh: -5; ZTA DNA inh: 4; PAFAH2 FP inh: -7; rCAG RNA binder: 71*; PAFAH1B2 inh: 2; EBNA-1 inhibitor: 10; rCAG bind conf: 6; dCAG dye counter: 5.7*

What do the screens show for `Cn1c(SCC(=O)Nc2ccccc2)nc(O)cc1=O`?
PAFAH1B3 inh: 21; ZTA DNA inh: 16; PAFAH2 FP inh: -3; rCAG RNA binder: 37*; PAFAH1B2 inh: 7; EBNA-1 inhibitor: 2; rCAG bind conf: 7; dCAG dye counter: 5.0*

How did COc1ccc(/C=C/C(=O)Nc2ccc(S(=O)(=O)Nc3onc(C)c3C)cc2)cc1OC do in these assays?
PAFAH1B3 inh: 5; ZTA DNA inh: -5; PAFAH2 FP inh: 0; rCAG RNA binder: 39*; PAFAH1B2 inh: -8; EBNA-1 inhibitor: 2; rCAG bind conf: 38*; dCAG dye counter: 11*

What do the screens show for `Nc1cc2c(cc1[N+](=O)[O-])-c1ccccc1C2=NO`?
PAFAH1B3 inh: 4; PAFAH2 FP inh: 5; rCAG RNA binder: 44*; PAFAH1B2 inh: 2; rCAG bind conf: 30; dCAG dye counter: 24*

What do the screens show for `O=c1c2ccccc2nnn1Cc1ccc2ccccc2c1`?
PAFAH1B3 inh: -3; ZTA DNA inh: 9; PAFAH2 FP inh: 2; rCAG RNA binder: -2; PAFAH1B2 inh: 3; EBNA-1 inhibitor: -4

What do the screens show for `O=C(COC(=O)c1ccccc1OCc1ccc(Cl)cc1)NC1CC1`?
PAFAH1B3 inh: 6; ZTA DNA inh: 16; PAFAH2 FP inh: 28; rCAG RNA binder: -6; PAFAH1B2 inh: -4; EBNA-1 inhibitor: 8

Results for COc1ccc(S(=O)(=O)N(C)C[C@H]2Oc3ccc(NS(=O)(=O)c4ccccc4)cc3CC(=O)N([C@H](C)CO)C[C@@H]2C)cc1 ?
PAFAH1B3 inh: 11; PAFAH2 FP inh: 5; rCAG RNA binder: 2; PAFAH1B2 inh: 11

What do the screens show for `Cc1nc(NS(=O)(=O)c2ccc(Cl)s2)c2c3c(sc2n1)CCCC3`?
PAFAH1B3 inh: -3; ZTA DNA inh: -4; PAFAH2 FP inh: 18; rCAG RNA binder: 78*; PAFAH1B2 inh: 3; EBNA-1 inhibitor: -11; rCAG bind conf: 55*; dCAG dye counter: 19*

How did O=S(=O)(Nc1nc2ccccc2nc1NCC1CCCO1)c1cccc(Cl)c1 (stereo not drawn) do in these assays?
PAFAH1B3 inh: 7; ZTA DNA inh: 12; PAFAH2 FP inh: 5; rCAG RNA binder: 54*; PAFAH1B2 inh: 0; EBNA-1 inhibitor: 10; rCAG bind conf: 40*; dCAG dye counter: 10*

How did O=C(O)CCC(=O)N1N=C(c2cccs2)CC1c1cn(-c2ccccc2)nc1-c1ccccc1 (stereo not drawn) do in these assays?
PAFAH1B3 inh: 2; ZTA DNA inh: 8; PAFAH2 FP inh: 6; rCAG RNA binder: 54*; PAFAH1B2 inh: 1; EBNA-1 inhibitor: 2; rCAG bind conf: 61*; dCAG dye counter: 19*

How did O=C(O)c1ccc(NS(=O)(=O)c2cccc(C(=O)Nc3ccc(Br)cc3)c2)cc1 do in these assays?
PAFAH1B3 inh: 5; ZTA DNA inh: 14; PAFAH2 FP inh: -1; rCAG RNA binder: 13; PAFAH1B2 inh: 5; EBNA-1 inhibitor: 3

How did O=C(N/N=C/c1cccc(F)c1)c1cc(-c2ccco2)nc2ccccc12 do in these assays?
PAFAH1B3 inh: 9; ZTA DNA inh: -4; PAFAH2 FP inh: 8; rCAG RNA binder: 45*; PAFAH1B2 inh: 2; EBNA-1 inhibitor: 10; rCAG bind conf: 41*; dCAG dye counter: 26*

Results for CN[C@H]1C[C@H]2c3cc(-c4ccccc4C)ccc3CCN2C[C@H]1[C@H](C)O ?
rCAG RNA binder: 6

From PubChem BioAssay
